As usually defined, the inhibition is the change of the read-out against control, counted positive when it falls.

Each structure is given as a SMILES string. Several values for one entry are separate records, joined by “and”; a condition that tells them apart may be missing. Equal values may be shown once. The list shows a part of the results. Values without a mark were called inactive. The rule behind the calls is not given here.

This assay deals with Botulinum neurotoxin type F light chain protease (Clostridium botulinum). Put plainly: BoNT/F light chain protease inhibitors, confirmation, biochemical, flow cytometry, cherry pick 1 (AID 602140). The conditions noted are these: multiplex microsphere protease cleavage assay, at 10 µM, active compounds read high.
As for `COCCn1nnnc1C(c1cc2ccc(OC)cc2[nH]c1=O)N1CCc2ccccc2C1` (stereo unspecified), the inhibition is -9.6%.

On to `COc1ccc(C2CC(c3cccs3)=NN2c2nc(C)c(C(C)=O)s2)cc1OC` (stereo unspecified), for which the inhibition is -1.7% and 7.1%.

In the case of `COc1ccc(Br)cc1CNCCc1cccc(Cl)c1`, the inhibition is -10%.

Turning to `Cc1ccc(C(=O)COc2cccc(NC(=O)c3ccco3)c2)cc1`, the inhibition is -7.2%.

Consider `COc1ccc(N(CC(=O)NCCSCc2cccc(Cl)c2)S(C)(=O)=O)cc1`, for which the inhibition was -2.3%.

For the compound `Cc1ccccc1NC(=O)c1cc(S(=O)(=O)Nc2cccc(C(=O)O)c2)ccc1Cl`, the inhibition is -1.9%.

On to `COc1ccc(NS(=O)(=O)c2cc(C(=O)Nc3ccccc3C(=O)O)ccc2C)cc1`, for which the inhibition is -0.5%.

In the case of `O=C(CN1CCCCCC1)Nc1c(Cl)cc(Cl)cc1Cl`, the inhibition is -7.6%.

In the case of `CC(C)Cc1nnc(NC(=O)CCC(=O)Nc2ccc3cn[nH]c3c2)s1`, the inhibition is -1.9%.

`Clc1ccc(-c2ncc3ccccn23)c(Cl)c1`: the inhibition was -4.7%.

For `OC(c1ccc(Cl)cc1)C(CN1CCOCC1)c1ccccc1` (stereo unspecified), the inhibition was 3.4%.

`CCOCCn1c(-c2ccccc2)nc2ccccc21`: the inhibition is -2.2%.

Take `COc1ccccc1CNC(=O)C1Cc2ccccc2C(=O)O1` (stereo unspecified): the inhibition was -1.3%.

Turning to `CC(=O)c1cccc(NC(=O)N2CCCC2C(=O)NCCc2ccccc2)c1` (stereo unspecified), the inhibition was 0%.

As for `Cc1ccc2[nH]cc(CCNC(=O)C3CCCCC3)c2c1`, the inhibition is 0.6%.

With `CN1CCN(c2ccc(NC(=O)c3ccccc3)cc2)CC1`, the inhibition was 1.4%.

`CCN1CCN(C(C(=O)NC2CCCC2)c2cc3c(cc2[N+](=O)[O-])OCO3)CC1` (stereo unspecified): the inhibition was -4.2%.

For the compound `CC(=O)Nc1ccc(Oc2ccc3c(c2)C(=O)NC3=O)cc1`, the inhibition was -3.5%.

With `Cc1cccc2cc3c(N)c(C(=O)N4CCCc5ccccc54)sc3nc12`, the inhibition was 0.3%.

Take `Cc1c(NC(=O)c2cccnc2)c(=O)n(-c2ccccc2)n1C`: the inhibition is 2.7%.

Turning to `CN(C(=O)c1ccccn1)c1nnc(-c2ccccn2)s1`, the inhibition is -3.7%.
